Source: PubChem (Sanford-Burnham Center for Chemical Genomics)
This is a sample that favours compounds with a hit; in the whole collection about 28% have one here.
CD11b adhes enh: enhancers of human CD11b/CD18 binding to fibrinogen. 93,000 tested, 0.07% active. activation, % at 10 µM. K562 CD11b/CD18 adhesion to fibrinogen, ATPlite luminescence. AID 1499. P05107+P11215;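 active = 10 µM primary screen giving 50% or more activity, confirmed by 40% or more on retest at that dose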
CYP2C9 inhib: inhibitors of human CYP2C9; 96,000 tested, 20% active; inhibition, % at 5 µM; P11712; CYP2C9 Supersomes, luciferin-H conversion, luminescence;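 active = blocking of liver enzyme CYP2C9 beyond about 50% at 5 µM, limit read from the data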
CYP2C19 activ: cytochrome P450 2C19 (human) activation | 96,000 tested, under 10 active | activation factor at 5 µM | AID 1025 | recombinant CYP2C19, luciferin-H EGE luminescence; stronger effect = higher value; 0 = fully inhibited enzyme, 1 = untreated enzyme;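 active = activation factor of at least 2 at 5 µM in the primary screen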
Target sequence (P33261 whole entry, looked up): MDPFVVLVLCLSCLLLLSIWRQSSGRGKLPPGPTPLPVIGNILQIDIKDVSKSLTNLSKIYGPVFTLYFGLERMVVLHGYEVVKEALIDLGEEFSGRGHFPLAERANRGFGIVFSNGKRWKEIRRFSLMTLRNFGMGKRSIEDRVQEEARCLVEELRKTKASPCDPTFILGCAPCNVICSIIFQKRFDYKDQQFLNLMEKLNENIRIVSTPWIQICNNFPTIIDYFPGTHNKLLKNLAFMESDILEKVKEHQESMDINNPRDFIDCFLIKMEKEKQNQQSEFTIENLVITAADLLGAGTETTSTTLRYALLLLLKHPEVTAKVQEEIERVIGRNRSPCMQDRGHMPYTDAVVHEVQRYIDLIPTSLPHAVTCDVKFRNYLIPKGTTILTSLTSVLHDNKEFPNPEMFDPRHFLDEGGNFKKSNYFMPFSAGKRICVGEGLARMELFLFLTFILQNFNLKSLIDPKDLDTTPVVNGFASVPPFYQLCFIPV
CYP2C9 act: CYP2C9 (human) activation; activation factor at 5 µM; 96,000 tested, 1.4% active; recombinant CYP2C9, luciferin-H conversion, luminescence; stronger effect = higher value; factor 1 = untreated enzyme, 0 = blocked; AID 1024; P11712;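 active = activation factor of 2 or more for CYP2C9 at a 5 µM dose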
Mac1 fbg inh: CD11b/CD18-fibrinogen binding inhibition | P05107+P11215 | K562 CD11b/CD18 adhesion to fibrinogen, ATPlite luminescence; Mn2+ added to activate the integrin | inhibition, % at 10 µM | 93,000 tested, 0.54% active | AID 1497;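 active = primary inhibition of 50% or more at 10 µM, then 40% or more on retest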
CYP2C19 inhib: blocks human cytochrome P450 2C19 | inhibition, % at 5 µM | 96,000 tested, 21% active | CYP2C19 Supersomes, luciferin-H EGE luminescence, 30 min | P33261;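 active = CYP2C19 inhibition above a set limit at 5 µM in the primary screen, cut at about 50% in these data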
Large screens that a line does not name were inactive.

Clc1ccc(-c2nc3ncccn3c2Nc2ccc3c(c2)OCCO3)cc1	none (no result: CD11b adhes enh, Mac1 fbg inh)
COc1ccc(N2CCN(C(=O)c3ccc(CS(=O)(=O)c4ccc(OC)cc4)o3)CC2)cc1	CYP2C9 inhib 78
Cc1cc(C(=O)CSc2nnc(-c3ccco3)o2)c(C)n1-c1ccc2c(c1)OCCO2	Mac1 fbg inh 87
Clc1ccc(CNc2nc(N3CCOCC3)nc(N3CCOCC3)n2)cc1	CYP2C9 inhib 75.4, CYP2C19 inhib 77.1
CCCCn1c(=NC(=O)c2ccc3c(c2)OCO3)c(C#N)cc2c(=O)n3cccc(C)c3nc21	CYP2C9 inhib 57
Clc1ccccc1OCCCCn1ccnc1	CYP2C9 inhib 96, CYP2C19 inhib 100
CCOC(=O)Cc1csc(NC(=O)c2ccncc2)n1	CYP2C9 inhib 56.2, CYP2C19 inhib 78.5 (no result: CD11b adhes enh, Mac1 fbg inh)
COc1cccc(/C=N/Nc2snc(SC)c2C#N)c1	CYP2C9 inhib 66 (no result: CD11b adhes enh, Mac1 fbg inh)
O=c1ccc(S(=O)(=O)N2CCC(Cc3ccccc3)CC2)c[nH]1	none
CSC(=NS(=O)(=O)c1ccccc1)SC	none
CCCP(=O)(CCC)CCP(=O)(c1ccccc1)c1ccccc1	none (no result: CYP2C9 inhib, CYP2C19 activ, CYP2C9 act, CYP2C19 inhib)
CN(C)S(=O)(=O)c1ccc(C(=O)Oc2cc(=O)[nH]c3ccccc23)cc1	none
Cc1cc(C)cc(-n2c(C)cc(/C=N/NC(=O)c3cccc([N+](=O)[O-])c3C)c2C)c1	CYP2C9 inhib 52.6
O=c1nc(-c2ccccc2)cc(C(F)(F)F)[nH]1	CYP2C9 inhib 51 (no result: CD11b adhes enh, Mac1 fbg inh)
COc1ccc(CNC(=O)c2cc(-c3ccccc3O)n[nH]2)cc1	none
CC(=O)c1ccccc1Oc1nc(CN2CCOCC2)nc2scc(-c3cccs3)c12	CYP2C9 inhib 71.5, CYP2C19 inhib 85.4
O=C(Nc1ccc(F)cc1)Nc1ccccc1NS(=O)(=O)c1cccs1	none (no result: CYP2C9 inhib, CYP2C19 activ, CYP2C9 act, CYP2C19 inhib)
COC(=O)Cc1cc(=O)n2[nH]c(SC)nc2n1	CYP2C9 inhib 64
Cc1ccnn1CCSCC(=O)O	none
CCOc1ccc(Br)cc1S(=O)(=O)Nc1ccc(Cl)c(S(=O)(=O)N(C)C)c1	none (no result: CYP2C9 inhib, CYP2C19 activ, CYP2C9 act, CYP2C19 inhib)
O=C(CSc1ncc(-c2ccccc2)n1-c1ccccc1)NCc1ccco1	CYP2C9 inhib 74, CYP2C19 inhib 50
COc1cc(C)nc(N(Cc2ccccc2)S(=O)(=O)c2ccccc2)n1	CYP2C9 inhib 74, CYP2C19 inhib 83
Cc1ccc2c(CC(=O)NCc3ccc4c(c3)OCO4)coc2c1	CYP2C9 inhib 79, CYP2C19 inhib 52
CCc1cc2c(=O)n(-c3ccccc3)c(=S)[nH]c2s1	none (no result: CD11b adhes enh, Mac1 fbg inh)
Cc1cccc(Cn2c(C(C)(C)C)cc3cccnc32)c1	none
COc1ccc(-n2c(Cc3cccn3C)nnc2SCC(=O)Nc2nccs2)cc1	CYP2C9 inhib 58, CYP2C19 inhib 78
Cn1c(=O)n(C)c2cc(NS(C)(=O)=O)ccc21	none
CCOc1cc(/C=C2\N=C(C)OC2=O)cc(Br)c1OCC(=O)OC	none
FC(F)(F)C1=CC(c2ccc(Br)cc2)=NCCN1	none
CCC1SC2=NC(C)=C(C(=O)OCCOC)C(/C=C/c3ccccc3OC)N2C1=O (centres undefined)	CYP2C9 inhib 91, CYP2C19 inhib 78 (no result: CD11b adhes enh, Mac1 fbg inh)
O=C(Nc1ccc2c(c1)OCO2)C(c1ccccc1)N1CCCCC1 (centres undefined)	CYP2C9 inhib 60.5, CYP2C19 inhib 58.3
CC(C)=CC/C=C1\CCC(C(=O)O)C(C(=O)O)C1 (centres undefined)	none
COc1cccc(N(C(=O)c2ccco2)C(C(=O)NC2CCCC2)c2ccc(N(C)C)cc2)c1 (centres undefined)	none
O=C(c1ccc([N+](=O)[O-])cc1)N(Cc1ccc(Cl)cc1Cl)N1C(=O)CCCC1=O	CYP2C19 inhib 64
O=C(c1cc(C2CC2)on1)N1CCN(C(c2ccccc2)c2ccccc2)CC1	none
O=C(c1ccccc1[N+](=O)[O-])N1CCC(Cc2ccccc2)CC1	CYP2C9 inhib 60, CYP2C19 inhib 66 (no result: CD11b adhes enh, Mac1 fbg inh)
Cc1sc2nc(SCC(=O)C(C)(C)C)n(Cc3ccco3)c(=O)c2c1C	CYP2C9 inhib 72.9 (no result: CD11b adhes enh, Mac1 fbg inh)
CSC1=NCCN1C(=O)c1cccc(C(F)(F)F)c1	none
C=CCOC(=O)CC(NC(=O)c1ccccc1)c1ccccc1 (centres undefined)	CYP2C9 inhib 94, CYP2C19 inhib 96
CC1=NN(C(=O)c2ccc(Cn3nc(C)cc3C)o2)C(O)(C(F)(F)F)C1 (centres undefined)	none
COc1ccc(CCNS(=O)(=O)c2ccc3c(c2)n(C)c(=O)c(=O)n3C)cc1OC	none
COc1cccc(C2=NN(C(=O)c3ccccc3)C(O)(C(F)(F)F)C2)c1 (centres undefined)	CYP2C9 inhib 92.4, CYP2C19 inhib 88.8
CC1CC(C)CN(C(=O)c2ccc3c(c2NCCO)C(=O)c2ccccc2C3=O)C1 (centres undefined)	CYP2C9 inhib 94.6, CYP2C19 inhib 93.6
O=C(NCc1ccncc1)Nc1ccc(F)cc1	CYP2C9 inhib 79, CYP2C19 inhib 92
CCC(Sc1nc(-c2ccccc2)c(C#N)c(=O)[nH]1)C(=O)Nc1cc(C)on1 (centres undefined)	CYP2C9 inhib 82.9
COc1ccc(C2C3=C(Nc4ncnn42)c2ccccc2CC3)cc1OC (centres undefined)	CYP2C19 inhib 55
Cn1c(=O)oc2cc(S(=O)(=O)N3CCCC(C(=O)NCc4cccs4)C3)ccc21 (centres undefined)	none
CCCC(C)C(=O)NCc1ccc2c(c1)OCO2 (centres undefined)	none
Cn1c(=O)c(-c2ccccc2N)nc2ccccc21	none
CCCn1c(SCC(=O)N2CC(=O)Nc3ccccc32)nc2ccccc21	none (no result: CYP2C9 inhib, CYP2C19 activ, CYP2C9 act, CYP2C19 inhib)
CC(Oc1ccc(Cl)cc1)C(=O)NCCCn1ccnc1 (centres undefined)	CYP2C9 inhib 89, CYP2C19 inhib 100
COc1cc2c3c(c1)-c1c(sn(-c4cc(OC)ccc4OC)c1=S)C(C)(C)N3C(=O)C2=O	none (no result: CD11b adhes enh, Mac1 fbg inh)
CC(=O)N1CCN(C(=O)COc2ccc(Br)cc2)CC1	CYP2C19 inhib 89
COc1ccc2c(CC(=O)NCc3ccc4c(c3)OCO4)coc2c1	CYP2C9 inhib 89, CYP2C19 inhib 96
COC(=O)C1=C(C)C(c2ccc(OC)cc2)NC(=S)N1 (centres undefined)	none (no result: CD11b adhes enh, Mac1 fbg inh)
CCOC(=O)c1ccccc1NCN1C(=O)CSC1=O	none
COC(=O)c1cccc(OCC(O)Cn2cnc3cc(C)c(C)cc32)c1 (centres undefined)	none
O=C1c2ccccc2C(=O)N1CCc1nc(-c2cccnc2)no1	CYP2C19 inhib 51
CS(=O)(=O)c1ccccc1-c1nc(-c2ccc(C(F)(F)F)cc2)no1	CYP2C9 act 3.1 (no result: CD11b adhes enh, Mac1 fbg inh)
Cn1c(CNc2ccccc2O)nc2ccccc21	CYP2C19 inhib 70
O=C1NC2(CCCCCC2)C(=O)N1Cc1ccc([N+](=O)[O-])cc1	none (no result: CYP2C9 inhib, CYP2C19 activ, CYP2C9 act, CYP2C19 inhib)
CCOC(=O)c1ccc(NC(=O)CCc2ccc(C)o2)cc1	CYP2C9 inhib 55.3 (no result: CD11b adhes enh, Mac1 fbg inh)
COc1cccc(N(C(=O)CNC(=O)c2ccco2)C(C(=O)NC2CCCCC2)c2ccncc2)c1 (centres undefined)	CYP2C9 inhib 76, CYP2C19 inhib 57
O=C(O/N=C/c1ccc2c(c1)OCO2)c1ccccc1Cl	none (no result: CD11b adhes enh, Mac1 fbg inh)
Cc1c(NC(=S)NC(=O)C(C)(C)C)cccc1[N+](=O)[O-]	none (no result: CYP2C9 inhib, CYP2C19 activ, CYP2C9 act, CYP2C19 inhib)
